Here are results for ten molecules from the supplement of paper PMC10105736.

Values without a mark were called inactive.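 How the source made its calls: active = MAPPIT score above the 99th percentile of random reference set scores in the same batch; inactive = at or below it.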

Common to all, as to test: MAPPIT interaction score (arbitrary units); higher = stronger binary interaction signal, active = hit call of the paper
Test [1] concerns the target Gem2. The note with it: MAPPIT configuration: N-N; pair source set: Lit-BM-16.
The target in test [2] is Smn. Particulars: MAPPIT configuration: N-N; pair source set: screen_2.
Test [3] has as its target HP5. Particulars: MAPPIT configuration: N-N; pair source set: Curagen_low_conf.
The target of test [4] is GILT3. Particulars: MAPPIT configuration: N-N; pair source set: Finley_Y2H.
For test [5], the target named is Gnpnat. Particulars: MAPPIT configuration: N-N; pair source set: screen_1.
Test [6] concerns the target Jhbp2. The note with it: pair source set: RRS.
Test [7] concerns the target GstE4. Particulars: MAPPIT configuration: N-C; pair source set: RRS.
In test [8] the target is PGRP-LE. Particulars: pair source set: Lit-BM-16.
Test [9] concerns the target Wee1. The note with it: MAPPIT configuration: N-N; pair source set: Curagen_high_conf.
In test [10] the target is GILT1. Particulars: MAPPIT configuration: N-N; pair source set: Curagen_low_conf.
Test [11] has as its target Mad1. Particulars: MAPPIT configuration: N-N; pair source set: screen_1.
Test [12] has as its target GluRIIC. The note with it: MAPPIT configuration: N-N; pair source set: Lit-BS-16.
The target in test [13] is FoxP. The note with it: MAPPIT configuration: N-N; pair source set: Curagen_high_conf.
For test [14], the target named is GstD8. The note with it: MAPPIT configuration: N-N; pair source set: screen_1.
Test [15] has as its target Gs1. Particulars: pair source set: RRS.
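Further: HEK293T cells with Epo stimulation, STAT-responsive firefly luciferase reporter, fold induction versus unstimulated cells divided by the larger fold induction of two negative controls lacking either bait or prey.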

B1: Smn (protein)
chain: MSDETNAAVWDDSLLVKTYDESVGLAREALARRLADSTNKREEENAAAAEEEAGEISATGGATSPEPVSFKVGDYARATYVDGVDYEGAVVSINEEKGTCVLRYLGYENEQEVLLVDLLPSWGKRVRREQFLIAKKDEDEQLSRPKASAGSHSKTPKSSRRSRISGGLVMPPMPPVPPMIVGQGDGAEQDFVAMLTAWYMSGYYTGLYQGKKEASTTSGKKKTPKK
As to B1, the results for the MAPPIT interaction score in test [1] and in [2] were 6.28 (active) and 6.24 (active), respectively.

B2: ZIPIC (protein)
chain: MNCCICQFSVRVPKDIHTDTVGHPPVLISELVLQCTRGTNYVLTEESSTICKKCCEKLARYHKSIQIARKLRGEILELIHSPYMSKDHKQTSYKEDDLDRETTISKFDGNIEEAQQQDEEEQELESVGTTVTLVGPAGIVEEVAEEEHTFIIKQSEEEDEFHSVDLELDIDNEIIINEEEAHEVEEVAHEIEEVAHEIEEEDLLPHDKQEAQEEDFFKEDTMSDFDEHLDGAIEYIISDGEDQEQDNESSGEYTVNIQCPSCPEKFSSRRAYNVHTKREHFPGYVCDQCGKTLQSYSGFIGHLQNHEPVKQFACPVCPERFSRKFRLKHHMAWHSGETPYQCDVCSKRFVHKVALYKHKMIHDSETKRLECQVCGFKTRTKAHLERHMRSHTGDKPFACPVCNKRFSQMYNMKAHLREHESPGTNRHRRFHCSKCTHTFINEQNYDAHVQRDDCTPV
B2: the MAPPIT interaction score in [3] was 0.196.

B3: fog (protein)
chain: MSPPNCLLAVLALTVFIGANNALPITSRPIEGNVQRMVWEDWVNLDPEQRNLTKEKKITAKSIFTLPFRHCPQGHTLFNQLCIPQSNIDPTDLVKQELILAGGSNGSPPPPPIGDYDYGDDEESEEIVYDLSVIPTAMQDGLPPSVGTGDQALPSEDAPLKFNIFEKKFPTGTGEHEEMPLPPDMAAATYAKNISTTPETSTSITPTSTTTFAVPSVPSGEASNRIPGGVDLLAAPSDAFSTSTTLSMPTSNTTTTSNKDIGQVESIVLPADQEHDGLVHLVTSSLSDNDSDDSSTTLNGFNAEADLAQLLKVDAFWPVYDGSIELLPPLFSHRKVAPPLSADQDVKTKHAVDAAEKVGAELEEEVGEEEVTATDILPSEEDEYTTETATTTGDTTVAEASMDTSTATSTSGQSSPHPPEEPEIDERENRLVLIKSKVQPVQLTTTTSATATTAADVANSSSSTDRFHYQHFVEDESSTTTATPEPSSSTPGDPIEQSDMPASDNDNLMTNTIGGRGDDDDDGGHKATSEIHVQQELRLINELVKGKQRQQHQPQKQQLEPTSTEITSALTSTSTEDATTTTTTTTAYTNWSKVMPQLGQSTSETAATTETVATSGQVNEISLTATSASTEVKHFSITNRSYRNSKIIREDRLTVEPEGIVESAASTESAGTAATTPNSSSNPDGYTPLWWLPSIGWRLDRHLDGNGEDQSLLLRFFSTFRGSNTAATTR
On to B3, for which, in test [4], the MAPPIT interaction score was -0.488.

B4: Gnpnat (protein)
chain: MVQLTEETYLYDPNLLLKLDFHRSPANFKPFISAANPGEPWMKVRPLKDTDYDRGFLQLLSQLTHVGNVNRTQFLTRFSQMKASGDYFVTVIEDTRKNEIIGAASLVIERKFIHNCAVRGRLEDVVVNDTYRGKQLGKLIVVTVSLLAEELGCYKMSLDCKDKLIKFYESLGYVAIPGNSNSMTIRYDEGPTLKRNATSAGSSGTVGDSCQTVSLDFAS
Turning to B4, the MAPPIT interaction score was 5.14 (active) in test [5], -0.259 in test [6] (MAPPIT configuration: N-C) and 0.242 in [6] (MAPPIT configuration: N-N).

B5: PGRP-LE (protein)
chain: MSESGIKKLSQERTREWLASQEDEELESIAESSVVDSLDYDYTEEEEDADQNTSEEISTMTLGTQIATKKHSIISDTIRDLMNSINSIQTLGNVNISNSTNVHIGNVTNINGNIQIIADGLTQNRRDRRHVSPPRDNAPKTPTHFEDDYQDESEERVRSDVFIRRQKFKIPKELSAIIPRSSWLAQKPMDEPLPLQLPVKYVVILHTATESSEKRAINVRLIRDMQCFHIESRGWNDIAYNFLVGCDGNIYEGRGWKTVGAHTLGYNRISLGISFIGCFMKELPTADALNMCRNLLARGVEDGHISTDYRLICHCQCNSTESPGRRLYEEIQTWPHFYNIEEEEQ
Regarding B5, the MAPPIT interaction score is 0.646 in test [7], 3.96 (active) in test [8] (MAPPIT configuration: N-C), 4.49 (active) in test [8] (MAPPIT configuration: N-N) and 2.63 (active) in test [9].

B6: me31B (protein)
chain: MMTEKLNSGHTNLTSKGIINDLQIAGNTSDDMGWKSKLKLPPKDNRFKTTDVTDTRGNEFEEFCLKRELLMGIFEKGWERPSPIQEAAIPIALSGKDVLARAKNGTGKTGAYCIPVLEQIDPTKDYIQALVMVPTRELALQTSQICIELAKHLDIRVMVTTGGTILKDDILRIYQKVQLIIATPGRILDLMDKKVADMSHCRILVLDEADKLLSLDFQGMLDHVILKLPKDPQILLFSATFPLTVKNFMEKHLREPYEINLMEELTLKGVTQYYAFVQERQKVHCLNTLFSKLQINQSIIFCNSTQRVELLAKKITELGYCCYYIHAKMAQAHRNRVFHDFRQGLCRNLVCSDLFTRGIDVQAVNVVINFDFPRMAETYLHRIGRSGRFGHLGIAINLITYEDRFDLHRIEKELGTEIKPIPKVIDPALYVANVGASVGDTCNNSDLNNSANEEGNVSK
For the molecule B6, the MAPPIT interaction score was 0.228 in [10] and 0.203 in test [11].

B7: cora (protein)
chain: MPAEIKPSAPAEPETPTKSKPKSSSSSHGKPALARVTLLDGSLLDVSIDRKAIGRDVINSICAGLNLIEKDYFGLTYETPTDPRTWLDLEKPVSKFFRTDTWPLTFAVKFYPPEPSQLKEDITRYHLCLQVRNDILEGRLPCTFVTHALLGSYLVQSEMGDYDAEEMPTRAYLKDFKIAPNQTAELEDKVMDLHKTHKGQSPAEAELHYLENAKKLAMYGVDLHPAKDSEGVDIMLGVCASGLLVYRDKLRINRFAWPKILKISYKRHHFYIKIRPGEFEQYESTIGFKLANHRAAKKLWKSCVEHHTFFRLMTPEPVSKSKMFPVFGSTYRYKGRTQAESTNTPVDRTPPKFNRTLSGARLTSRSMDALALAEKEKVARKSSTLDHRGDRNADGDAHSRSPIKNKKEKDADKEAKLREKKQKEKEEKERKEREKRELEEKKKAEKAAKAALAAGAAAGAAVNGNDELNDSNKSDKSSGRRGVGIFSSGRKSKSGSPSKDGKDKSGKDKDKEVGRLGLVVTSGLGDNQQDQNLDEAARNAAKNRGSTTPGVTRQYEYAVDNDGNTSPTRKSYTPGGFRYDQDPNSRKSGADGQEQLSPTSQQKKIGLAFNYAPGNENALKETAEKLKAGQLSPRTQDKLNRGQLSPKSRAKLLQDPLLSPTTRAKLQGSAVDAAAVPLSDSQKRSYSPTKGPQGYSSGAPGSYKPISDPTADFLESQRYNKEPGYVGPSKADVAAGLAGAAGSKKPGSPTKTGKGAPGAAAAAAAGAAGAAAAAAKPKKRRVKIMVITSKFDPSTKRIDAENGSIEHSTGILDPATGLIDTKYGVIDPKKGTLEALNTKTGKKEVFQGDVDGKTGNLHLVSGVADPKTGRLDDTLGQIVCITPQDNPVVELTVITSRIDPATGKIDTVNGDVERSLGVLNLDTGLLDTKYGEINTRTGELKAIDPKSGKIVVSKNVKVDPGTGQITILGIVDPKTNKIDPNQGRLIEVGQQIDPIVEVTSLAGKFDSKRNIIDPKTAQVETSGGQFDPKAGKIDTKYGQIDLVKHTITFNDPKSGKTVTRDIKIEPTTGQIVLKNQVNPKNNKPDKDYARIISLRIVQQRVDPATKAPITEVSASKDKDIVVDPKSNQIWVPTGATDPATKEQQYISSSVDPKTGYVITIYGYLDPKTNEIKKQTKLDPNTIKIEPTSGKIYTATGEVDQATGEPLYAATQVDPESGEVYTKLARVDPKTGKIVIVRILLISKTDERGRPEEIDPSTCEIDPVSGRVLKFFNKTVYVYNMIDPVTGEIVQVDPNDPRFAGARTTVTHTMTLTGEIDPVTGRIKSEYGDIDPNTGDIDPATAVTDPVTGKLILNYAQIDPSHFGKQAQVQTTTETVPITRQQFFDGVKHISKGALRRDSEGSSDDDMTAQYGADQVNEILIGSPAGQAGGKLGKPVSTPTVVKTTTKQVLTKNIDGVTHNVEEEVRNLGTGEVTYSTQEHKADATPTDLSGAYVTATAVTTRTATTHEDLGKNAKTEQLEEKTVATTRTHDPNKQQQRVVTQEVKTTATVTSGDQYQRRDSVSSTSSGDSGTPIDGPYDGASVVRTDNQKSPLFTTSATTGPHVESTRVVLGEDTPGFSGHGEIISTQTVSSKTRTVETITYKTERDGIVETRVEQKITIQSDGDPIDHDKALAEAIQEATAMNPDMTVEKIEIQQQTQ
For the molecule B7, the MAPPIT interaction score in test [12] was -0.379.

B8: mats (protein)
chain: MDFLFGSRSSKTFKPKKNIPEGTHQYDLMKHAAATLGSGNLRNAVALPDGEDLNEWVAVNTVDFFNQINMLYGTITEFCTEETCGIMSAGPKYEYHWADGLTVKKPIKCSAPKYIDYLMTWVQDQLDDETLFPSKIGVPFPKNFHSSAKTILKRLFRVYAHIYHQHFTEVVTLGEEAHLNTSFKHFIFFVQEFNLIERRELAPLQELIDKLTAKDERQI
As to B8, in test [13], the MAPPIT interaction score is 1.25.

B9: GstD1 (protein)
chain: MVDFYYLPGSSPCRSVIMTAKAVGVELNKKLLNLQAGEHLKPEFLKINPQHTIPTLVDNGFALWESRAIQVYLVEKYGKTDSLYPKCPKKRAVINQRLYFDMGTLYQSFANYYYPQVFAKAPADPEAFKKIEAAFEFLNTFLEGQDYAAGDSLTVADIALVATVSTFEVAKFEISKYANVNRWYENAKKVTPGWEENWAGCLEFKKYFE
On to B9, for which the MAPPIT interaction score in test [14] is 5.85 (active).

B10: cactin (protein)
chain: MPKEKSKHRHRSRSRERRDHRSPDPRSSRNRDRDREREREKDRDHRDHRDKERDQRREREKDKSRDKKREHKSRRRRSSSSSSSPSSSTSSSVPGAPRSPLVKSPMKLLQTLEARRLVEQKDRQRKKEELKAHETPEEKRARRLREKQAKEQRRRERMGWDNEYQTYSNEDNPFGDSNLTSTFHWGKKLEVEGLSNLSTKTVEVLSLQKQLENRRELEKVKKRRQERELERQVREDDLMMQQRAKEAVQFREWQRQEDQFHLEQARLRSEIRIRDGRAKPIDLLAQYVAAGNEPLEECLEMQMHEPYVLLNGLPVEELEDLLVDIKVYEELEQGKHIDFWNDMITIVQDELQRQQKLEAENSSLNQRRDGIHQAVVKDVADIFRGKNAQQLEEMRHRIEAKISGRADGVDISYWESLLSQLKAHMARARLRDRHQALLREKLSLLKRENDNETLQEKVAPQVKEEEMETQDAEDPEVEEGSPEDEEDPLNELRKTVRLYQAGNYSPRYIREEDFTGRRAQNEDVDEPEAEGLLYEEEDDERRTQRQRLLILHPERVDNNQLTPQELRMRNEAKQGMQGDEAEFSVETTLDAVPQLATDKYRPRKPRYFNRVHTGFEWNKYNQTHYDMDNPPPKIVQGYKFNIFYPDLMDKSQTPQYFLTPCADNGDFAVLRFHTGPPYEDIAFKIVNREWEFSYKRGFRCQFHNNIFQLWFHFKRYRYRR
Take B10: the figures for the MAPPIT interaction score in [15] (MAPPIT configuration: N-C) and in [15] (MAPPIT configuration: N-N) were 0.448 and 0.325, respectively.
